Values without a mark were called inactive. No rule for the calls is given here.

Chain of Pantothenate synthetase (Mycobacterium tuberculosis (strain ATCC 25618 / H37Rv)) (P9WIL5 whole entry, looked up): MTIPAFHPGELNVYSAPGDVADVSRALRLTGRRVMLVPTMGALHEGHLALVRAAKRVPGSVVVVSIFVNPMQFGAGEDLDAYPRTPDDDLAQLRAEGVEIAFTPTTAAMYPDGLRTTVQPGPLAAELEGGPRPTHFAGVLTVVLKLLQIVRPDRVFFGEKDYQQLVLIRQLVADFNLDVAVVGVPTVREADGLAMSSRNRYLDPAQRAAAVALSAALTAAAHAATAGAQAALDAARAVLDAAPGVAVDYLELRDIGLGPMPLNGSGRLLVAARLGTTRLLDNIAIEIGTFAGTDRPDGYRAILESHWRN

This test has as its target Pantothenate synthetase (Mycobacterium tuberculosis (strain ATCC 25618 / H37Rv)) (UniProt P9WIL5). The experiment in a line: Coupled enzyme confirmation of inhibitors against recombinant Mtb PanC (AID 375).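 Also: 0% = full reaction with vehicle and 100% = no enzyme background.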 To be noted: coupled enzyme assay; at 10 µM, stronger effect = higher value.
For `O=C(CN1C(=O)CC(c2ccccc2)=Nc2ccccc21)NCc1ccco1`, the inhibition was 0%.
On to `CNC(=O)CC(C(=O)O)c1ccc(OCC(C)C)cc1` (stereo not drawn), for which the inhibition was 1%.
Take `Cc1cc(C)n(S(=O)(=O)c2cc(C(=O)O)c(Cl)cc2Cl)n1`: the inhibition was 0%.
Take `CCOC(=O)/C(C#N)=C(/C)c1ccc(OC)cc1`: the inhibition was 0%.
In the case of `CCOC(=O)c1[nH]nc(-c2c(O)cc(C)cc2O)c1-c1csc(C)n1`, the inhibition was 0%.
With `Fc1cccc2sc(N3CCOCC3)nc12`, the inhibition is 1%.
Turning to `Oc1ccc(Cl)cc1-c1cc(-c2ccccc2)n[nH]1`, the inhibition is 0%.
Turning to `COC(=O)c1cn(NC(=O)C2CCCO2)c(=O)c2ccccc12` (stereo not drawn), the inhibition is 0%.
For the compound `Fc1cccc(NCc2cn3ccccc3n2)c1`, the inhibition is 0%.
In the case of `O=C(NC(NC1CCS(=O)(=O)C1)C(=O)c1cccs1)c1ccccc1` (stereo not drawn), the inhibition is 1%.
Turning to `CN(c1ccccc1)C(c1ccc(F)cc1)c1nnnn1CC1CCCO1` (stereo not drawn), the inhibition is 0%.
On to `Cc1c(NC(=O)c2noc3c2CCc2ccccc2-3)c(=O)n(-c2ccccc2)n1C`, for which the inhibition is 0%.
Under `OC(CCN1CCOCC1)(c1ccc(Cl)cc1)C1CCCCC1` (stereo not drawn) stands 0%.
Take `Cc1ccc(C(=O)OCC(=O)c2ccc(Cl)s2)s1`: the inhibition is 4%.
Consider `S=c1[nH]c2ccc(Cl)cc2[nH]1`, for which the inhibition was 9%.
Under `CCn1c(SCC(=O)N2CCN(c3ccc(Cl)cc3)CC2)nc2ccccc2c1=O` stands 0%; under `CCN(CC(=O)O)S(=O)(=O)c1cc(Cl)ccc1Cl`, 0%.
Regarding `Cc1ccc(NC2=NC3(CCCCC3)N=C(N)N2)c(C)c1`, the inhibition was 3%.
Under `COc1ccc(CCNc2oc(-c3ccco3)nc2C#N)cc1` stands 2%.
The figure for `N#Cc1ccccc1Cn1c(=O)n(Cc2ccc(C(=O)NCc3ccco3)cc2)c(=O)c2sccc21` is 9%.
The figure for `CCOc1ccc(N2CC(C(=O)Nc3ccc(F)cc3F)CC2=O)cc1` (stereo not drawn) is 6%; for `CCOc1ccc(NC(=O)CCN2CCN(c3ccccc3)CC2)cc1` it is 0%; for `CC(C)(C)NCC(O)COc1cccc2c1C[C@H](O)[C@H](O)C2` (stereo partly drawn) it is 0%.
